Bioassay records deposited in PubChem BioAssay by several laboratories.
GLD-1 TGE inh: GLD-1-TGE RNA interaction inhibition (C. elegans); Q17339; purified GLD-1 + fluorescein TGE RNA, fluorescence polarization; inhibition, % at 5.96 µM; 320,000 compounds, 0.44% hits; AID 2280;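 active = percent inhibition above a per-plate cutoff, the plate mean of test compounds plus 3 SD, cut at about 30% in these data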;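 note: 0% = DMSO wells with GLD-1 and probe and 100% = wells lacking GLD-1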
Mcl1 Noxa PPI: Mcl-1/Noxa interaction inhibition. Q07820. 220,000 compounds, 1.5% hits. TR-FRET Mcl-1/Noxa peptide binding, 2 h. inhibition, % at 21.7 µM;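 active = compounds that cut the protein-peptide binding signal by more than 50% relative to plate controls in a single-dose test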;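 note: His-tagged Mcl-1 with rhodamine Noxa BH3 peptide and terbium anti-His antibody; 0% = Mcl-1 plus Noxa peptide wells and 100% = peptide-only wells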
Target sequence (Q07820 whole entry, looked up): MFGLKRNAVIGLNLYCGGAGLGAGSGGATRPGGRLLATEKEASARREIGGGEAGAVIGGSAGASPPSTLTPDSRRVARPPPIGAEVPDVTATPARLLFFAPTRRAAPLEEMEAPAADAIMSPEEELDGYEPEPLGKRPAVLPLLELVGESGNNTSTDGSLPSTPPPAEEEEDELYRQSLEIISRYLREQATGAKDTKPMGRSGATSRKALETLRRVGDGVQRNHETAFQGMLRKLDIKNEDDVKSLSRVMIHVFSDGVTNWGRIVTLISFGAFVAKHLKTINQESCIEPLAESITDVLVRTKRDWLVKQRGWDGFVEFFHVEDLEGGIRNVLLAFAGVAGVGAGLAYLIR
Mcl1 Bid PPI: Mcl-1/Bid interaction inhibition; 220,000 compounds, 0.97% hits; AID 1021; Q07820; TR-FRET Mcl-1/Bid-Dy647 peptide binding, 1536-well; inhibition, % at 21.7 µM;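 active = compounds that cut the binding signal by more than half at the single screening dose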;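 note: His-tagged Mcl-1 with europium anti-His antibody binding Bid BH3 peptide; 0% = Mcl-1 plus peptide wells and 100% = peptide-only wells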
Mcl-1 Bim block: disrupts Bim peptide binding to human Mcl-1; Q07820; Bead-based flow cytometry, Bim peptide-Mcl-1 binding; inhibition, % at 10 µM; 190,000 compounds, 0.1% hits; in the data active = inhibition above about 40%;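 note: 0% = no compound tracer wells and 100% = peptide blocker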
MCL1 BIM primary: inhibitors of human MCL1 binding to BIM-BH3 peptide; inhibition, % at 10.9 µM; Q07820; 320,000 compounds, 0.68% hits; GST-MCL1 / FITC-Bim-BH3 fluorescence polarization; AID 2057;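 active = inhibition above the mean inhibition of all tested compounds plus 3 SD, set per campaign, cut at about 40% in these data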;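 note: 0% = DMSO wells and 100% = unlabeled Bim-BH3 peptide control; higher means more loss of mP so more displacement of Bim peptide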
BCLXL inh: blocks human Bcl-xL binding to Bim BH3 peptide; Q07817; GST-Bcl-xL / FITC-Bim BH3 peptide fluorescence polarization; inhibition, % at 10.9 µM; 320,000 compounds, 0.7% hits;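 active = inhibition above the mean of all tested compounds plus 3 SD, cutoff set per campaign, cut at about 30% in these data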;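 note: 0% = DMSO wells and 100% = unlabeled Bim-BH3 peptide competitor; inhibitors lower millipolarization by displacing the labeled peptide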
Target sequence (Q07817 whole entry, looked up): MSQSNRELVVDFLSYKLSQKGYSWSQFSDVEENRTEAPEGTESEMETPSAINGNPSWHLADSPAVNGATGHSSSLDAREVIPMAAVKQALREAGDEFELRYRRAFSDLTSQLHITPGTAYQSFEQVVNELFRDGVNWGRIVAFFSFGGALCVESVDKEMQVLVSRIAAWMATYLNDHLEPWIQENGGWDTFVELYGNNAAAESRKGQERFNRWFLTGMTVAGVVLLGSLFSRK
BCLXL inh confirm: Bcl-xL (human) inhibition, MCL1 counter-screen confirmation. shares compounds with MCL1 BIM primary. AID 2166. GST-Bcl-xL / FITC-Bim BH3 peptide FP binding. 1,700 compounds, 54% hits. inhibition, % at 10.9 µM;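 active = inhibition above a cutoff equal to the mean inhibition of all tested compounds plus 3 SD, cut at about 30% in these data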;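 note: 0% = DMSO wells and 100% = unlabeled Bim BH3 control peptide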
MCL1 inh confirm: MCL1-BIM-BH3 interaction inhibition, confirmation; shares compounds with MCL1 BIM primary; 1,700 compounds, 61% hits; inhibition, % at 10.9 µM; GST-MCL1 / FITC-Bim-BH3 fluorescence polarization;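 active = inhibition above the average of all tested compounds plus 3 SD, cut at about 40% in these data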;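 note: 0% = DMSO wells and 100% = unlabeled Bim-BH3 control peptide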
An asterisk follows results filed as active; . = no result given; + = active, no number. Compounds with a hit are over-represented: about 2.3% of the library has one in this group of screens.

SMILES	GLD-1 TGE inh	Mcl1 Noxa PPI	Mcl1 Bid PPI	Mcl-1 Bim block	MCL1 BIM primary	BCLXL inh	BCLXL inh confirm	MCL1 inh confirm
COc1cccc2c1C(=O)c1c(O)c3c(c(O)c1C2=O)C[C@](O)(C(C)=O)C[C@H]3O[C@@H]1C[C@@H](N)[C@@H](O)[C@@H](C)O1	+	.	.	.	+	+	+	+
O=C1c2ccccc2-c2c1cccc2C(=O)N1CCN(C(=O)c2ccco2)CC1	2	17	-16	-3	2	8	.	.
CCNc1ccccc1CP(=O)(c1ccccc1)c1ccccc1O (stereo not given)	+	.	.	.	+	+	30	18
CCN(CC)C(=O)CSc1nnc2nnc3cc(Cl)ccc3n12	123*	4	5	.	88*	93*	65*	79*
CC1(C(=O)N(CC(=O)NC2CCCC2)Cc2ccccc2)CC(=O)N=C2C=CC=CN21 (stereo not given)	9	.	.	.	9	3	.	.
O=C(/C=C\c1ccc2c(c1)OCO2)CC1(O)C(=O)Nc2ccccc21 (stereo not given)	1	6	-8	.	-4	0	.	.
O=C(c1cc(=O)c2ccccc2o1)N1CCN(c2cccc(Cl)c2)CC1	1	8	-8	2	1	0	.	.
O=C(CN1CCSCC1)N1CCc2[nH]c3ccc(Br)cc3c2C1	.	13	-24	2	.	.	.	.
Cc1cc(/C=C(/C#N)c2nc3ccccc3[nH]2)c(C)n1-c1cccc([N+](=O)[O-])c1	4	13	-71	1	4	10	.	.
O=[N+]([O-])c1cccnc1Sc1ccc(F)cc1	-10	.	.	.	0	2	.	.
COc1cc(OC)c(NC(C)C(=O)N2CCCC2)cc1Cl (stereo not given)	11	8	-55	-4	1	3	.	.
Cc1cc2nn(-c3cccc4ccccc34)nc2cc1N	2	42	0	20	4	7	.	.
O=C(O)C(C(=O)/C=C/c1ccco1)=C1SCCS1	4	-5	3	-1	51*	26	23	56*
CCOC(=O)N1CCN(C(=O)C(NC(=O)c2ccc(C(C)(C)C)cc2)C(C)C)CC1 (stereo not given)	-2	.	.	.	1	5	.	.
CSCC(C)N1CCC(Oc2cccc(C(=O)NCc3ccccn3)c2)CC1 (stereo not given)	16	.	.	.	56*	48*	56*	70*
Cn1c2c(c(=O)n(C)c1=O)C(NC(=O)C(C)(C)C)(C(F)(F)F)C(=O)N2 (stereo not given)	13	2	-3	-1	0	3	.	.
Cc1cc(C)c[n+](-c2[nH]c(=O)sc2/C=N/NC([S-])=Nc2ccccc2)c1	117*	13	-55	-7	167*	129*	61*	60*
COc1ccc(C(CNC(=O)Cc2c(F)cccc2Cl)N2CCCCC2)cc1 (stereo not given)	7	9	-10	0	-2	2	.	.
O=C(Oc1ccc(-c2cnc3ccccc3n2)cc1)c1cc([N+](=O)[O-])ccc1Cl	-3	-2	32	-2	11	9	.	.
CC1(C)CC(=O)C2=C(C1)OC(N)=C(C#N)C2c1ccccc1[N+](=O)[O-] (stereo not given)	119*	14	-52	-1	186*	165*	93*	114*
CCc1cc2c(=O)c(-c3nc4ccccc4n3C)c(COCC(=O)O)oc2cc1O	2	11	-15	-2	3	2	.	.
COc1ccc(CNC(=O)CCCC(=O)n2nc(C)c3ccccc32)cc1	3	.	.	.	4	7	.	.
Cc1ccc(NC(=O)C(C)N2C(=O)c3ccccc3C2=O)c(C)c1 (stereo not given)	1	.	.	.	8	4	.	.
Brc1cccc(C2Nc3cccc4cccc(c34)N2)c1	19	.	.	.	44*	27	24	26
COc1ccc(C2C=C(c3ccc(Br)s3)Nc3ncnn32)cc1OC (stereo not given)	146*	-6	-58	1	+	189*	140*	161*
SMILES	GLD-1 TGE inh	Mcl1 Noxa PPI	Mcl1 Bid PPI	Mcl-1 Bim block	MCL1 BIM primary	BCLXL inh	BCLXL inh confirm	MCL1 inh confirm
Cn1c(=O)c(/C=C/c2ccc(F)cc2)nc2ccccc21	.	16	-1	12	.	.	.	.
Cc1ccc(C=Nc2cccnc2N)cc1	80*	16	-11	3	70*	60*	11	13
COc1cc(C(=S)N2CCN(c3ccccc3Cl)CC2)cc(O)c1O	14	60*	-54	-8	58*	25	34*	71*
O=C(CCc1ccccc1)NNC(=O)COc1ccccc1Cl	7	.	.	.	0	3	.	.
CCC(=O)OC1(C)C(=O)C=C2C=C(CCCC(=O)OC)OC=C2C1=O (stereo not given)	46*	.	.	.	86*	70*	41*	75*
Cc1ccc(CNC(=O)CC(C)S(=O)(=O)c2ccc3c(c2)NC(=O)CO3)cc1 (stereo not given)	0	.	.	.	-5	0	.	.
Cc1c(C(=O)OCCOC(C)C)[nH]c2c1C(=O)CC(c1ccco1)C2 (stereo not given)	4	27	-29	-1	5	3	.	.
NC(=S)Nc1cccc2cc3ccccc3cc12	15	31	-62	6	53*	57*	81*	95*
CSc1nnc(-c2ccccc2)c(-c2ccccc2)n1	-2	3	-19	.	0	9	.	.
Nc1cccc(N2C(=O)c3cccc4c(N)ccc(c34)C2=O)c1	195*	.	.	.	+	+	+	+
N#Cc1c(NC(=O)c2ccco2)sc2c1CCC2	6	.	.	.	56*	21	25	36
Cc1cc(S(=O)(=O)N2CCCCC2)ccc1OCC(=O)Nc1ccccc1	4	.	.	.	-2	1	.	.
Cc1cc([N+](=O)[O-])nn1CCCC(=O)Nc1c(C)n(C)n(-c2ccccc2)c1=O	-2	2	-27	0	1	4	.	.
O=C(/C=C/c1ccco1)NC(=S)Nc1ccc(C(=O)O)cc1	13	.	.	.	67*	34*	26	39
CC(C)c1cc(Nc2cccc(O)c2)cc(C(C)C)c1O	148*	.	.	.	146*	140*	18	15
O=C(CNCc1ccccc1)Nc1ccc(F)cc1	7	9	16	-5	43*	1	8	3
O=C(N/N=C/c1ccoc1)c1cc(O)cc(O)c1	0	.	.	.	43*	21	25	56*
CC(C)Nc1nc2ccccc2c(=O)[nH]1	-7	7	-7	-2	3	6	.	.
Oc1ccc(/C=N/N2CCCCC2)c(O)c1O	26	.	.	.	54*	38*	12	6
